Experimental data: PubChem BioAssay (NCI)
This is part of a sample that, as a whole, favours compounds with a hit. Of some 83,000 tested, about 20% had one in any assay.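 For each line, cells grew in 96-well plates with the test compound present at a single concentration for 48 hours.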 Active and inactive are the calls of the source. The calls were made as follows: active = growth percent below 10; inactive = the rest.

How the values were obtained:
Test in all cases: NCI-60 one-dose screen, 48 h (100 = growth as untreated, 0 = no growth, -100 = all killed)
Conditions in all cases: 10 µM unless noted
NCI-H23 lung = system: NCI-H23 lung
NCI-H226 lung = system: NCI-H226 lung
NCI-H322M lung = system: NCI-H322M lung
HOP-62 NSCLC = system: HOP-62 NSCLC
NCI-H460 lung = system: NCI-H460 lung
HOP-92 NSCLC = system: HOP-92 NSCLC
NCI-H522 lung = system: NCI-H522 lung
A549/ATCC NSCLC = system: A549/ATCC NSCLC
786-0 renal = system: 786-0 renal
COLO 205 colon = system: COLO 205 colon
DU-145 prostate = system: DU-145 prostate
K-562 leukemia = system: K-562 leukemia
MALME-3M melanoma = system: MALME-3M melanoma
MDA-MB-231 breast = system: MDA-MB-231 breast
RXF 393 renal = system: RXF 393 renal
SF-268 CNS = system: SF-268 CNS
SF-295 CNS = system: SF-295 CNS
SF-539 CNS = system: SF-539 CNS
UACC-257 melanoma = system: UACC-257 melanoma
M14 melanoma = system: M14 melanoma

Measured: growth

O=C(CC1(O)C(=O)Nc2ccc(Br)cc21)c1ccc(C(=O)NCC2CCC3(CC2)OOC2(CCCCC2)OO3)cc1 (stereo not given)
inactive: NCI-H23 lung 53.7% | NCI-H226 lung 61.3% | NCI-H322M lung 80.1% | HOP-62 NSCLC 31% | NCI-H460 lung 36.4% | A549/ATCC NSCLC 36.7% | COLO 205 colon 51.4% | DU-145 prostate 59.1% | MDA-MB-231 breast 56.8% | RXF 393 renal 69.5% | SF-268 CNS 47.8% | SF-295 CNS 69.1% | SF-539 CNS 55% | UACC-257 melanoma 49.4% | M14 melanoma 61.6%
active: HOP-92 NSCLC -46.3% | NCI-H522 lung 6.67% | 786-0 renal -7.61% | K-562 leukemia -61% | MALME-3M melanoma -7.48%

O=C(O)C1C(C(=O)O)C2(Cl)C(Cl)=C(Cl)C1(Cl)C2(Cl)Cl.[Hg] (stereo not given)
active: NCI-H522 lung -50.2%
inactive: NCI-H23 lung 90.7% | NCI-H226 lung 106% | NCI-H322M lung 107% | HOP-62 NSCLC 103% | NCI-H460 lung 98.8% | HOP-92 NSCLC 127% | A549/ATCC NSCLC 85% | 786-0 renal 88% | COLO 205 colon 103% | DU-145 prostate 96.7% | K-562 leukemia 15.1% | MALME-3M melanoma 69.5% | MDA-MB-231 breast 86.4% | RXF 393 renal 123% | SF-268 CNS 97.5% | SF-295 CNS 95.2% | SF-539 CNS 102% | UACC-257 melanoma 74.7% | M14 melanoma 80.2%

CC12CCC(O)CC1=CCC1C2CCC2(C)C(O)CCC12 (stereo not given)
inactive: NCI-H23 lung 111% | NCI-H226 lung 90% | NCI-H322M lung 101% | HOP-62 NSCLC 103% | NCI-H460 lung 101% | HOP-92 NSCLC 85.4% | NCI-H522 lung 94.8% | A549/ATCC NSCLC 109% | 786-0 renal 103% | COLO 205 colon 106% | DU-145 prostate 105% | K-562 leukemia 115% | MALME-3M melanoma 102% | MDA-MB-231 breast 105% | RXF 393 renal 101% | SF-268 CNS 102% | SF-295 CNS 96.2% | SF-539 CNS 98.9% | UACC-257 melanoma 110% | M14 melanoma 106%

O=C(CCCCCNC1=CC(=O)c2ccccc2C1=O)NCCC[Te]c1ccccc1
active: NCI-H23 lung -12.9% | NCI-H226 lung -54.6% | NCI-H322M lung -8.86% | HOP-62 NSCLC -51% | NCI-H460 lung -45.3% | HOP-92 NSCLC -32.4% | NCI-H522 lung -18.5% | A549/ATCC NSCLC -45.4% | 786-0 renal -48.5% | COLO 205 colon -57% | DU-145 prostate -11.6% | MALME-3M melanoma -52.3% | MDA-MB-231 breast -39.8% | SF-268 CNS -26.7% | SF-295 CNS -32.5% | SF-539 CNS -49.7% | UACC-257 melanoma 2.91% | M14 melanoma -37.6%
inactive: K-562 leukemia 32.7% | RXF 393 renal 13.8%

C/C(=C\c1ccn(-c2ccccc2N)n1)[C@@H]1C[C@@H]2O[C@]2(C)CCC[C@H](C)[C@H](O)[C@@H](C)C(=O)C(C)(C)[C@@H](O)CC(=O)O1
active: COLO 205 colon -4.12% | DU-145 prostate -17.8% | RXF 393 renal -3.76% | SF-539 CNS -12% | M14 melanoma 2.49%
inactive: NCI-H23 lung 20.4% | NCI-H226 lung 33.8% | NCI-H322M lung 16.6% | HOP-62 NSCLC 41.7% | NCI-H460 lung 14.9% | HOP-92 NSCLC 77.4% | NCI-H522 lung 11.7% | A549/ATCC NSCLC 24.8% | 786-0 renal 17.8% | K-562 leukemia 14.6% | MALME-3M melanoma 41.7% | MDA-MB-231 breast 21.9% | SF-268 CNS 30.3% | SF-295 CNS 13.8% | UACC-257 melanoma 62.3%

COC(=O)[C@@H](C)C[C@H](Cc1ccccc1)NC(=O)c1nc([C@@H](C[C@H](C(C)C)N(C)C(=O)[C@@H](NC(=O)[C@H]2CCCCN2C)C(C)C)OC(C)=O)sc1C
active: NCI-H460 lung 4.31% | HOP-92 NSCLC 3.74% | NCI-H522 lung -12.8% | 786-0 renal 4.94% | COLO 205 colon -36.5% | DU-145 prostate 5.34% | K-562 leukemia 8.3% | MDA-MB-231 breast -11.6% | SF-539 CNS -16.5% | M14 melanoma -43.4%
inactive: NCI-H23 lung 35% | NCI-H226 lung 61.4% | NCI-H322M lung 36.3% | HOP-62 NSCLC 32.1% | A549/ATCC NSCLC 10.6% | MALME-3M melanoma 54% | RXF 393 renal 44.4% | SF-268 CNS 17.6% | SF-295 CNS 15.4% | UACC-257 melanoma 59.9%

COc1ccc2c(c1)c(-c1nc(-c3c[nH]c4ncccc34)cs1)cn2CCN1CCOCC1
inactive: NCI-H23 lung 57.3% | NCI-H226 lung 49.7% | NCI-H322M lung 57.3% | HOP-62 NSCLC 27.4% | NCI-H460 lung 40.8% | HOP-92 NSCLC 28.8% | NCI-H522 lung 44.5% | A549/ATCC NSCLC 51.2% | 786-0 renal 55.5% | COLO 205 colon 61.6% | DU-145 prostate 45.3% | K-562 leukemia 38.3% | MALME-3M melanoma 71% | MDA-MB-231 breast 51% | RXF 393 renal 53.7% | SF-268 CNS 60.9% | SF-295 CNS 62% | SF-539 CNS 48.2% | UACC-257 melanoma 92.1% | M14 melanoma 49.4%
